Records with an inconclusive call do not appear. Activity calls are given as the source filed them. Unless noted, the call rests on the fitted dose curve; in most records, active means well fitted curve in the direction sought with a large enough effect in the repeat runs; inconclusive means weak or mixed curves; inactive means no such curve, though single readings can be large; an effect the other way counts as inactive or inconclusive.
Experiments:
[1] = qHTS assay to identify small molecule antagonists of the glucocorticoid receptor (GR) signaling pathway - cell viability counter screen (AID 720693); further: nearly all actives have a fitted effect of over 55% in size
[2] = qHTS assay for identifying genotoxic compounds that show differential cytotoxicity against isogenic chicken DT40 cell lines with known DNA damage response pathways - wild type cell line (AID 743012); further: nearly all actives have a fitted effect of over 60% in size
Summary of the method: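 Wild-type DT40 cells (300/well) exposed to compounds for 40 hours at 37 C/5% CO2. Viability read by CellTiter-Glo luminescence after 30 min at room temperature.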

[3] = qHTS assay for identifying genotoxic compounds that show differential cytotoxicity against isogenic chicken DT40 cell lines with known DNA damage response pathways - Rev3 mutant cell line (AID 743014); further: nearly all actives have a fitted effect of over 55% in size
[4] = qHTS assay for identifying genotoxic compounds that show differential cytotoxicity against isogenic chicken DT40 cell lines with known DNA damage response pathways - Rad54/Ku70 mutant cell line (AID 743015); further: nearly all actives have a fitted effect of over 60% in size
[5] = qHTS assay to identify small molecule antagonists of the androgen receptor (AR) signaling pathway - cell viability counter screen (AID 743033; further: nearly all actives have a fitted effect of over 45% in size)
[6] = qHTS assay to identify small molecule antagonists of the androgen receptor (AR) signaling pathway using the MDA cell line - cell viability counter screen (AID 743041; further: nearly all actives have a fitted effect of over 45% in size)
Summary of the method: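 Viability counter screen run alongside the AR antagonist reporter: cells seeded 5 h before compound, R1881 added, 16 h incubation at 37C without CO2, fluorescent CellTiter-Fluor signal quantified.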

[7] = target: Androgen receptor (Homo sapiens) (UniProt P10275); experiment: qHTS assay to identify small molecule antagonists of the androgen receptor (AR) signaling pathway using the MDA cell line (AID 743042; further: nearly all actives have a fitted effect of over 55% in size)
Androgen receptor (Homo sapiens), sequence (P10275 whole entry, looked up): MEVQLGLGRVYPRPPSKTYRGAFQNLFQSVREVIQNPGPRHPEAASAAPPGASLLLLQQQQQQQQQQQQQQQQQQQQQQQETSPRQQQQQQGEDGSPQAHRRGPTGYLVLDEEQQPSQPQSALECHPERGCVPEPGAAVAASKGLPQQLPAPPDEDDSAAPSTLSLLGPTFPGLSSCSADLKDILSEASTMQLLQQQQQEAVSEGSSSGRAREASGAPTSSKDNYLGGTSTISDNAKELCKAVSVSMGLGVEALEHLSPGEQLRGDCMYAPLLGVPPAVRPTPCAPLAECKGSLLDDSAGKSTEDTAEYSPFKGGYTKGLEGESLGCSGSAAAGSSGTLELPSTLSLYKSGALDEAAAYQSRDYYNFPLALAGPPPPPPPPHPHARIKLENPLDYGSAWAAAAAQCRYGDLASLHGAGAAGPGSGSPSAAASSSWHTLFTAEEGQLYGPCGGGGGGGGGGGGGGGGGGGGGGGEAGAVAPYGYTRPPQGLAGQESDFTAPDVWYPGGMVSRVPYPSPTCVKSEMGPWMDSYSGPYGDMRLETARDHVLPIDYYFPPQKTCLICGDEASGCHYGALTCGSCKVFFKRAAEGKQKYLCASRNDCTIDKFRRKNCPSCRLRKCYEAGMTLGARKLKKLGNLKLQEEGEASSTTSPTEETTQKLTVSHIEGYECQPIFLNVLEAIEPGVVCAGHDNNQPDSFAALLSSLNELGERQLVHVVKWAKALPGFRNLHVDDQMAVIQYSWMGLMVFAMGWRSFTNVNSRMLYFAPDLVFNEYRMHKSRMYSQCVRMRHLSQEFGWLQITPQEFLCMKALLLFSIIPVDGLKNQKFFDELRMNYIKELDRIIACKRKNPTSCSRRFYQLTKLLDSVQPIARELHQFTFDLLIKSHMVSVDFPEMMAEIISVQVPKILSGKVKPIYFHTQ
Summary of the method: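 MDA-kb2 cells (human breast carcinoma, stably carrying an MMTV-luciferase reporter responsive to AR and GR) were plated at 3,000 cells/well and preincubated 5 hr at 37C, then given compound plus R1881 agonist for 16 h. ONE-Glo luminescence was read.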

[8] = qHTS assay to identify small molecule antagonists of the thyroid receptor (TR) signaling pathway - cell viability counter screen (AID 743064); further: nearly all actives have a fitted effect of over 50% in size
Summary of the method: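 Same-well viability check: GH3.TRE-Luc cells stimulated with 1 nM T3 alongside test compound for 23.5 h, followed by CellTiter-Fluor fluorescence.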

[9] = target: Androgen receptor (Homo sapiens) (UniProt P10275); experiment: qHTS assay to identify small molecule agonists of the androgen receptor (AR) signaling pathway (AID 743036; active means well fitted activation curve with a large enough effect in the signal ratio in the repeat runs, with a control signal flat, not every such curve was filed as active; the % refers to the signal ratio)
Summary of the method: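 Agonist activity was scored by beta-lactamase reporter fluorescence in stably transfected HEK293 cells exposed to compounds for 16 h at 37C and 5% CO2. Substrate loading took 2 h at room temperature.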

[10] = target: Androgen receptor (Homo sapiens) (UniProt P10275); experiment: qHTS assay to identify small molecule agonists of the androgen receptor (AR) signaling pathway using the MDA cell line (AID 743040; further: nearly all actives have a fitted effect of over 20% in size)
Summary of the method: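 Luminescence from ONE-Glo, read after 30 min at room temperature, reflects MMTV-driven luciferase in MDA-kb2 cells (AR- and GR-responsive). Treatment lasted 16 h at 37C, 0% CO2.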
On the % scale 0 is the no-effect control and ±100 the full control effect.

C=C(C)C(=O)OCCCC
inactive: outcome [1] | Potency [2] | Potency [3] | Potency [4] | outcome [5] | outcome [6] | outcome [7] | Potency [8]

CC[C@@]1(c2ccccc2)NC(=O)N(C)C1=O
inactive: outcome [1] | Potency [2] | Potency [3] | Potency [4] | outcome [5] | outcome [6] | Potency [8]

CCCCCCCCCCCBr
inactive: outcome [1] | Potency [2] | Potency [3] | Potency [4] | outcome [5] | outcome [6] | Potency [8]

CN(C)CCc1c[nH]c2ccc(CS(=O)(=O)N3CCCC3)cc12
inactive: outcome [1] | Potency [2] | Potency [3] | Potency [4] | outcome [5] | outcome [6] | Potency [8]

CC(C)(C)C(=O)CC(=O)C(C)(C)C
inactive: outcome [1] | Potency [2] | Potency [3] | Potency [4] | outcome [5] | outcome [6] | Potency [8]

CCN1CCN(C(=O)N[C@@H](C(=O)N[C@@H]2C(=O)N3[C@@H]2SC(C)(C)[C@H]3C(=O)O)c2ccccc2)C(=O)C1=O
inactive: outcome [1] | Potency [2] | Potency [3] | Potency [4] | outcome [5] | outcome [6] | Potency [8]

CCCCCCCCCCCC(C)=O
inactive: outcome [1] | Potency [2] | Potency [3] | Potency [4] | outcome [5] | outcome [6] | Potency [8]

O=C(c1ccccc1)c1cccc(O)c1
inactive: outcome [1] | Potency [2] | Potency [3] | Potency [4] | outcome [5] | outcome [6] | outcome [7]

NC(=O)CC[C@@H](N)C(=O)O
inactive: outcome [1] | Potency [2] | Potency [3] | Potency [4] | outcome [5] | outcome [6]

CC(C)(C)C(=O)NCCCC(=O)O
inactive: outcome [1] | Potency [2] | Potency [3] | Potency [4] | outcome [5] | outcome [6] | Potency [8]

Cc1nnc(C(=O)NC(C)(C)c2nc(C(=O)NCc3ccc(F)cc3)c(O)c(=O)n2C)o1
inactive: outcome [1] | Potency [2] | Potency [3] | Potency [4] | outcome [5] | outcome [6] | Potency [8]

CC(C)(C)c1ccc(N)cc1
inactive: outcome [1] | Potency [2] | Potency [3] | Potency [4] | outcome [5] | outcome [6] | Potency [8]

NCC1CCC(C(=O)Oc2ccc(CCC(=O)O)cc2)CC1 (stereo unspecified)
inactive: outcome [1] | Potency [2] | Potency [3] | Potency [4] | outcome [5] | outcome [6] | Potency [8]

O=S(=O)(O)c1ccc(Cl)cc1
inactive: outcome [1] | Potency [2] | Potency [3] | Potency [4] | outcome [5] | outcome [6] | Potency [8]

Cc1cc(O)c(Cl)cc1C
inactive: outcome [1] | Potency [2] | Potency [3] | Potency [4] | outcome [6] | Potency [8]

Cc1ccc(O)c(C(=O)c2ccccc2)c1
inactive: outcome [1] | Potency [2] | Potency [3] | Potency [4] | outcome [9] | outcome [10] | outcome [6] | Potency [8]

CCCCCCCCC1CO1 (stereo unspecified)
inactive: outcome [1] | Potency [2] | Potency [3] | Potency [4] | outcome [9] | outcome [10] | outcome [6] | outcome [7] | Potency [8]

Cc1ccccc1OCC(=O)O
inactive: outcome [1] | Potency [2] | Potency [3] | Potency [4] | outcome [6]

CCN1CCN(C(=O)N[C@@H](C(=O)N[C@@H]2C(=O)N3C(C(=O)O)=C(CSc4nnnn4C)CS[C@H]23)c2ccc(O)cc2)C(=O)C1=O
inactive: outcome [1] | Potency [2] | Potency [3] | Potency [4] | outcome [5] | outcome [6] | Potency [8]

CCOC(=O)CC
inactive: outcome [1] | Potency [2] | Potency [3] | Potency [4] | outcome [6] | Potency [8]

c1cc2ccc3ccc4ccc5cccc6c(c1)c2c3c4c56
inactive: viability change, negative = cytotoxic [1] -5.31% [at 3.15 µM] | activity change, negative = cytotoxicity [2] -1.12% [at 3.82 µM] | activity, negative = cytotoxicity [3] 5.02% [at 3.82 µM] | activity change, negative = cytotoxicity [4] 5.01% [at 3.83 µM] | activity change, negative = cytotoxicity [5] 1.8% [at 3.15 µM] | viability change, negative = cytotoxic [6] 14.1% [at 3.79 µM] | activity change, negative = cytotoxic [8] 20.6% [at 3.79 µM]

CNC(C)=O
inactive: outcome [1] | Potency [2] | Potency [3] | Potency [4] | outcome [5] | outcome [6] | Potency [8]

C=CC(=O)CC
inactive: outcome [1] | Potency [2] | Potency [3] | Potency [4] | outcome [5] | outcome [6] | Potency [8]

CCCC(=O)CC
inactive: outcome [1] | Potency [2] | Potency [3] | Potency [4] | outcome [5] | outcome [6] | Potency [8]

CCc1ncc(C)[nH]1
inactive: outcome [1] | Potency [2] | Potency [3] | Potency [4] | outcome [9] | outcome [10] | outcome [6] | outcome [7]

CCCCOCCCC
inactive: outcome [1] | Potency [2] | Potency [3] | Potency [4] | outcome [5] | outcome [6] | Potency [8]

CN(C)CCCN(C)C
inactive: viability change, negative = cytotoxic [1] 3.46% [at 7.04 µM] | activity change, negative = cytotoxicity [2] -5.84% [at 8.52 µM] | activity, negative = cytotoxicity [3] -13% [at 8.53 µM] | activity change, negative = cytotoxicity [4] 3.34% [at 8.55 µM] | viability change, negative = cytotoxic [6] 5.47% [at 8.47 µM] | activity change, negative = cytotoxic [8] 20.5% [at 8.44 µM]

CC(=O)Oc1ccc(C(C)=O)cc1
inactive: outcome [1] | Potency [2] | Potency [3] | Potency [4] | outcome [5] | outcome [6] | Potency [8]

O=Cc1ccc(C(=O)O)cc1
inactive: outcome [1] | Potency [2] | Potency [3] | Potency [4] | outcome [6] | Potency [8]

From PubChem BioAssay (Tox21)
